The source of these data is PMC5836133, “The intracellular immune receptor Rx1 regulates the DNA-binding activity of a Golden2-like transcription factor”.

Over roughly 16,000 sequences, “e-score” has its median near -0.044; the highest 2% begin near 0.38. This excerpt belongs to a sample that is enriched for the highest values.

The target in the test is T1, GST-NbGlk1(82-244) (Nicotiana benthamiana).
T1 chain: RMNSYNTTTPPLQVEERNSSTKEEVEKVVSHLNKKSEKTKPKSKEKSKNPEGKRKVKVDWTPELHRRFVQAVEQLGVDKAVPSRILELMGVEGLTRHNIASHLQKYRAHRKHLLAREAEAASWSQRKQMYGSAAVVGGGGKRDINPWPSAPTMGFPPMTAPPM
Description: protein-binding microarray; NbGlk1 is a Golden2-like transcription factor of Nicotiana benthamiana; high values mean tight binding. Particulars: protein: recombinant; tags: GST (pTH6838); dsDNA, one strand shown.
Take AATCCATG: the binding signal came to 0.381 ± 0.0124 E-score. Consider AGATCCCG, for which the binding signal amounted to 0.32 ± 0.0375 E-score. In the case of AGGATATC it was 0.469 ± 0.00696 E-score; in that of AATATATG, 0.252 ± 0.0059 E-score. In the case of ATATCCAC it was 0.393 E-score; in that of AATCTTCG, 0.404 ± 0.0151 E-score.

For the sequence AACAATCC, the binding signal was 0.244 ± 0.0442 E-score. Turning to ATCTTATA, the binding signal stood at 0.342 ± 0.00345 E-score. As for ATAATCCC, the binding signal was found to be 0.212 ± 0.0485 E-score. In the case of ACGGTATC, the binding signal amounted to 0.297 ± 0.0236 E-score. In the case of ACATGGAT it was 0.276 ± 0.0921 E-score. ATCTATGG: the binding signal worked out at 0.205 ± 0.011 E-score. In the case of AATCTTAT it was 0.377 ± 0.038 E-score. In the case of ATCATATC it was 0.329 ± 0.0297 E-score; in that of AGATATCA, 0.434 ± 0.0219 E-score. In the case of ATCTTGGG, the binding signal was found to be 0.216 ± 0.0663 E-score. With AATCTAAA, the binding signal stood at 0.403 ± 0.0351 E-score. As to AAAATCTG, the binding signal worked out at 0.478 ± 0.0028 E-score. Regarding AGTAAGAA, the binding signal was determined as 0.214 ± 0.0216 E-score.

Regarding ATTCCAAC, the binding signal was determined as 0.2142 ± 0.000545 E-score. Consider ATAGAGAT, for which the binding signal was found to be 0.276 ± 0.0241 E-score. For AATATTAT, the binding signal worked out at 0.211 ± 0.0854 E-score.

As to AAAATTTT, the binding signal worked out at 0.271 ± 0.0157 E-score.

Take ATCTAATC: the binding signal was 0.331 ± 0.07 E-score. In the case of AAATCAGC it was 0.363 ± 0.0041 E-score; in that of AATATTGA, 0.222 ± 0.0953 E-score. As to ATTTGCTC, the binding signal worked out at 0.253 ± 0.0795 E-score. Regarding CACAATCC, the binding signal was determined as 0.366 ± 0.0571 E-score.

For the sequence ATCCGGTG, the binding signal stood at 0.295 ± 0.0985 E-score. Turning to ATCCGCAA, the binding signal came to 0.325 ± 0.0306 E-score. Regarding ATATCTCG, the binding signal was 0.435 ± 0.0109 E-score. As for ATATGCTG, the binding signal is 0.258 ± 0.0732 E-score.

Take AAATATAT: the binding signal is 0.326 ± 0.0239 E-score. In the case of AGAAGATA it was 0.26 ± 0.0155 E-score; in that of CAAAATCA, 0.314 ± 0.00439 E-score; in that of AAATCTTC, 0.446 ± 0.0208 E-score.

Regarding AAATCGGT, the binding signal amounted to 0.325 ± 0.0221 E-score. For ATCTGGAC, the binding signal came to 0.346 ± 0.0997 E-score. In the case of AAGATCCG it was 0.332 ± 0.0135 E-score; in that of ATTCACAA, 0.218 ± 0.0225 E-score. Consider ATAGGATA, for which the binding signal is 0.247 ± 0.133 E-score. On to ATATTGTC, for which the binding signal amounted to 0.261 ± 0.0163 E-score. As for AGATCGCT, the binding signal worked out at 0.346 ± 0.00634 E-score. Turning to AATCACAA, the binding signal worked out at 0.346 ± 0.0519 E-score. With ATATCGAC, the binding signal turned out to be 0.32 ± 0.00903 E-score.

Consider AACGTATA, for which the binding signal turned out to be 0.225 ± 0.0359 E-score. In the case of ATTCTCGA it was 0.308 ± 0.0153 E-score; in that of AGAATATG, 0.253 ± 0.0505 E-score. In the case of AATACGAT it was 0.294 ± 0.0273 E-score; in that of ATTTTCGG, 0.237 ± 0.0617 E-score.

AGAATCCG: the binding signal is 0.4779 ± 0.0039 E-score.

In the case of AATATTTC, the binding signal was determined as 0.34 ± 0.0237 E-score. Take AGTTGGAT: the binding signal was determined as 0.269 ± 0.0791 E-score.

With AATATCTG, the binding signal was determined as 0.423 ± 0.0344 E-score. On to CAAATATA, for which the binding signal worked out at 0.245 ± 0.00998 E-score.

Turning to AATCGACT, the binding signal was 0.263 ± 0.0439 E-score.

As for AGATTACC, the binding signal was determined as 0.459 ± 0.0174 E-score. With ACGAATCG, the binding signal amounted to 0.283 ± 0.0452 E-score.

For the sequence ATTATTCC, the binding signal was 0.252 ± 0.0429 E-score. Turning to AATTTAAA, the binding signal was 0.226 ± 0.0725 E-score. With ATTGTGTA, the binding signal was 0.249 ± 0.00712 E-score.

On to AAATTTGC, for which the binding signal is 0.224 ± 0.0355 E-score. Take ATTACGCG: the binding signal is 0.332 ± 0.0406 E-score.

On to ATTTATTG, for which the binding signal was determined as 0.216 ± 0.0481 E-score. In the case of AGAATCAT it was 0.359 ± 0.0327 E-score; in that of ATTCTCAA, 0.329 ± 0.0151 E-score. In the case of AATCTCAT it was 0.4204 ± 0.00133 E-score; in that of ATCGCAAT, 0.397 ± 0.0277 E-score.

For the sequence ATCTATCA, the binding signal amounted to 0.276 ± 0.0314 E-score. On to AATCCAAG, for which the binding signal came out at 0.394 ± 0.00595 E-score. For the sequence AGGATACG, the binding signal turned out to be 0.357 ± 0.0118 E-score. Consider ATCTAGAG, for which the binding signal was 0.238 ± 0.0882 E-score.

Turning to ATCGCGAT, the binding signal is 0.4239 ± 0.000981 E-score.

As to CAAATCCA, the binding signal came to 0.3792 ± 0.00132 E-score. In the case of ATTTCGGC it was 0.283 ± 0.0422 E-score; in that of AATCAAAG, 0.221 ± 0.0254 E-score. On to ACCAAAGA, for which the binding signal worked out at 0.208 ± 0.134 E-score.

In the case of ATTACGTG, the binding signal is 0.343 ± 0.0114 E-score. Take ATCTTGTA: the binding signal stood at 0.28 ± 0.00362 E-score. With AATCCAGG, the binding signal worked out at 0.415 ± 0.00511 E-score. With AGTAAAAT, the binding signal was found to be 0.292 ± 0.0131 E-score. With AAAATCAC, the binding signal came to 0.36 ± 0.0307 E-score. As for ACAATCCA, the binding signal stood at 0.3331 ± 0.000895 E-score. On to AGATCTCC, for which the binding signal was found to be 0.441 ± 0.0151 E-score.

In the case of ATCAGAAT, the binding signal came out at 0.275 ± 0.0769 E-score.

For AATAATCT, the binding signal came to 0.276 ± 0.0304 E-score. Regarding ATTACCAC, the binding signal was 0.255 ± 0.0899 E-score. In the case of AATAAGAT it was 0.3 ± 0.0136 E-score.

With CAAATATG, the binding signal came out at 0.212 ± 0.061 E-score.

With AATCCCAA, the binding signal came out at 0.367 ± 0.00919 E-score. In the case of ATTGCACC it was 0.222 ± 0.00533 E-score; in that of CAGATACG, 0.391 ± 0.0206 E-score. For the sequence ATTTCCGC, the binding signal was 0.333 ± 0.0224 E-score. With AATCCTAA, the binding signal amounted to 0.395 ± 0.0218 E-score. On to ATATCGAA, for which the binding signal came to 0.272 ± 0.135 E-score. Take AAAGATTT: the binding signal was found to be 0.427 ± 0.00822 E-score.
